Out of some 39,000 compounds screened, about 3,300 (8.5%) were called active. The list comes from a sample in which actives are over-represented; it also holds similar structures and randomly drawn compounds.
The molecules below were run on HepG2 (assay: cytotoxicity call (relative viability < 0.9)). Settings: 10 µM.
For COC(=O)CCCCCNc1n[nH]c(=O)[nH]c1=O, the cytotoxicity call was “inactive”. COc1ccc(NC(=O)N(C)C[C@H]2OCc3cnnn3CCCC(=O)N([C@H](C)CO)C[C@H]2C)c(OC)c1 was tested, and the cytotoxicity call was “inactive”. COc1ccc(S(=O)(=O)N(C)C[C@H]2OCCCC[C@H](C)Oc3ccc(NC(=O)CCC(F)(F)F)cc3C(=O)N([C@@H](C)CO)C[C@@H]2C)cc1 was tested, and the cytotoxicity call was “inactive”. C[C@H]1CCCCO[C@@H](CN(C)C(=O)c2ccncc2)[C@@H](C)CN([C@@H](C)CO)C(=O)c2cc(NS(=O)(=O)c3ccc(Cl)cc3)ccc2O1 was tested, and the cytotoxicity call was “inactive”. For CCCNC(=O)N1C[C@H](C)[C@H](OC)CN(C)C(=O)c2cc(NS(=O)(=O)CC(F)(F)F)ccc2OC[C@@H]1C, the cytotoxicity call was “inactive”. In the case of C=CC[C@@H](CC(=O)N(CCO)Cc1ccccc1)C(=O)N[C@H](COC(=O)[C@@H](CC=C)Cc1ccc(F)cc1)C(C)(C)C, the cytotoxicity call is reported as “inactive”. For C[C@@H]1CCCCO[C@@H](CN(C)C(=O)Nc2ccccc2)[C@H](C)CN([C@H](C)CO)C(=O)c2cc(NC(=O)Nc3ccc(C(F)(F)F)cc3)ccc2O1, the cytotoxicity call was “inactive”. For CC1(C)CC[C@]2(C(=O)O[C@H]3O[C@@H](CO)[C@@H](O)[C@@H](O)[C@@H]3O)CC[C@]3(C)C(=CC[C@H]4[C@@]5(C)C[C@@H](O)[C@H](O[C@H]6O[C@H](C(=O)O)[C@@H](O)[C@@H](O)[C@@H]6O)C(C)(C)[C@@H]5CC[C@]43C)[C@@H]2C1, the cytotoxicity call was “inactive”. O=C(N/N=C/[C@H](O)[C@@H](O)[C@H](O)[C@H](O)CO)c1ccccc1O was tested, and the cytotoxicity call was “inactive”. For O=C(C[C@H]1C[C@@H]2c3cc(NC(=O)NC4CCCC4)ccc3O[C@@H]2[C@@H](CO)O1)NCc1ccc(Oc2ccccc2)cc1, the cytotoxicity call was “inactive”. With COc1ccc(CN(C)C[C@@H]2OCCCC[C@@H](C)Oc3ccc(NS(=O)(=O)c4ccc(OC)cc4)cc3C(=O)N([C@H](C)CO)C[C@H]2C)cc1 the cytotoxicity call was “inactive”. In the case of C[C@H]1CN([C@@H](C)CO)C(=O)c2cc(NC(=O)NC3CCCCC3)ccc2O[C@@H]1CN(C)Cc1ccc(-c2ccccc2)cc1, the cytotoxicity call is reported as “active”. COc1ccc(NC(=O)Nc2ccc3c(c2)C(=O)N([C@@H](C)CO)C[C@H](C)[C@@H](CN(C)Cc2ccccc2)OCCCC[C@H](C)O3)cc1 was tested, and the cytotoxicity call was “inactive”. In the case of C[C@H](CO)N1C[C@H](C)[C@@H](CN(C)Cc2ccc(C(=O)Nc3ccccc3N)cc2)Oc2ccc(NC(=O)Cc3cn(C)c4ccccc34)cc2CC1=O, the cytotoxicity call is reported as “inactive”. CCC(=O)NCc1nccc(N(C)C)n1 was tested, and the cytotoxicity call was “inactive”. In the case of CCN(CC)CCN(Cc1ccc(-c2ccc(C(F)(F)F)cc2)cc1)C(=O)Cn1c(SCc2ccc(F)cc2)nc(=O)c2c1CCC2, the cytotoxicity call is reported as “active”. In the case of CCS(=O)(=O)N1CC[C@]2(CC1)CN(Cc1ccc3c(c1)OCO3)[C@@H](CO)c1[nH]c3cc(ccc3c12)OC, the cytotoxicity call is reported as “inactive”. With C[C@H](CO)N1C[C@H](C)[C@@H](CN(C)C(=O)CCC(F)(F)F)OCCCC[C@H](C)Oc2ccc(NC(=O)CCC(F)(F)F)cc2C1=O the cytotoxicity call was “inactive”. O=C(C[C@@H]1CC[C@H]2[C@@H](COC[C@H](O)CN2S(=O)(=O)c2ccccc2)O1)NCc1ccc(-c2ccccc2)cc1 was tested, and the cytotoxicity call was “inactive”. With C[C@H](CO)N1C[C@H](C)[C@@H](CN(C)Cc2cccc3c2OCCCO3)OCc2cnnn2CCCC1=O the cytotoxicity call was “inactive”. Cc1noc(C)c1NC(=O)Nc1cccc2c1O[C@H](CN(C)C(=O)Nc1cccc3ccccc13)[C@H](C)CN([C@H](C)CO)C2=O was tested, and the cytotoxicity call was “inactive”. CO[C@@H]1CN(C)C(=O)c2ccc(NS(=O)(=O)CC(F)(F)F)cc2OC[C@@H](C)N(Cc2nccs2)C[C@H]1C was tested, and the cytotoxicity call was “inactive”. C[C@@H]1CCCCO[C@H](CN(C)C(=O)Nc2ccc(C(F)(F)F)cc2)[C@@H](C)CN([C@@H](C)CO)C(=O)c2cc(NS(=O)(=O)c3cccs3)ccc2O1 was tested, and the cytotoxicity call was “active”. With O=C(CN1CCOCC1)N[C@H]1CC[C@@H](CCNS(=O)(=O)c2ccccc2F)O[C@@H]1CO the cytotoxicity call was “inactive”. In the case of C[C@H](CO)N1C[C@H](C)[C@@H](CN(C)Cc2ccc(Oc3ccccc3)cc2)Oc2ccc(NC(=O)Cc3cn(C)c4ccccc34)cc2CC1=O, the cytotoxicity call is reported as “inactive”. With C[C@@H]1CCCCO[C@@H](CN(C)C(=O)CCC(F)(F)F)[C@@H](C)CN([C@@H](C)CO)C(=O)c2cc(NS(=O)(=O)c3ccc(Cl)cc3)ccc2O1 the cytotoxicity call was “inactive”. For C[C@H](CO)N1C[C@H](C)[C@@H](CN(C)Cc2ccc(Cl)c(Cl)c2)Oc2ccc(NC(=O)Cc3ccccc3)cc2CC1=O, the cytotoxicity call was “inactive”. COc1ccc(S(=O)(=O)Nc2ccc3c(c2)CC(=O)N([C@@H](C)CO)C[C@H](C)[C@@H](CN(C)C(=O)NC(C)C)O3)cc1 was tested, and the cytotoxicity call was “inactive”. For CN(C)CCCNC(=O)C[C@H]1CC[C@H]2[C@@H](COc3ccc(NC(=O)c4ccccc4F)cc3C(=O)N2C)O1, the cytotoxicity call was “inactive”. For COc1nc(=NC(=O)NS(=O)(=O)Nc2cccc3cccnc23)nc(OC)[nH]1, the cytotoxicity call was “active”. For COc1ccc(NC(=O)Nc2ccc3c(c2)C(=O)N([C@H](C)CO)C[C@@H](C)[C@H](CN(C)C(=O)NC2CCCCC2)OCCCC[C@@H](C)O3)cc1, the cytotoxicity call was “inactive”. For C[C@H]1CN([C@@H](C)CO)C(=O)Cc2cc(NC(=O)CCCCCC(=O)Nc3ccccc3N)ccc2O[C@H]1CN(C)Cc1ccc(Cl)c(Cl)c1, the cytotoxicity call was “inactive”. In the case of CC(C)CC#Cc1ccc2c(c1)O[C@@H](CN(C)S(=O)(=O)c1cccc(F)c1)[C@H](C)CN([C@H](C)CO)S2(=O)=O, the cytotoxicity call is reported as “inactive”. With C[C@@H]1CN([C@H](C)CO)C(=O)c2cccc(NC(=O)Nc3cccc4ccccc34)c2O[C@H]1CN(C)C(=O)Nc1ccc(F)cc1 the cytotoxicity call was “inactive”. C[C@@H]1CN([C@@H](C)CO)C(=O)c2cccc(NC(=O)Nc3ccccc3)c2O[C@H]1CN(C)Cc1ccc(Oc2ccccc2)cc1 was tested, and the cytotoxicity call was “inactive”. For COc1ccc(S(=O)(=O)Nc2ccc3c(c2)C(=O)N([C@@H](C)CO)C[C@@H](C)[C@@H](CN(C)Cc2ccccc2)OCCCC[C@@H](C)O3)cc1, the cytotoxicity call was “inactive”. In the case of COC(=O)[C@@H](Cc1ccc(-n2cc(COc3ccccc3/C=C(C)/C=C/C(=O)NO)nn2)cc1)N1CC(/C=C/C2CC2)=C[C@H]1[C@H](O)Cc1ccccc1, the cytotoxicity call is reported as “inactive”. With C[C@H]1CN([C@@H](C)CO)C(=O)Cc2cc(NC(=O)Cc3cn(C)c4ccccc34)ccc2O[C@H]1CN(C)S(=O)(=O)c1cn(C)cn1 the cytotoxicity call was “inactive”. In the case of COc1ccc(S(=O)(=O)N(C)C[C@@H]2Oc3ccc(NC(=O)Cc4ccccc4)cc3CC(=O)N([C@H](C)CO)C[C@@H]2C)cc1, the cytotoxicity call is reported as “active”. Cc1cccc(CN2CCN(C(c3ccccc3)c3ccc(Cl)cc3)CC2)c1.Cl.Cl (centres undefined) was tested, and the cytotoxicity call was “inactive”. Nc1ncn([C@@H]2C[C@H](O)[C@@H](CO)O2)c(=O)n1 was tested, and the cytotoxicity call was “inactive”. With C[C@H](CO)N1C[C@H](C)[C@H](CN(C)C(=O)Nc2cccc3ccccc23)Oc2ccc(NC(=O)CCC(F)(F)F)cc2C1=O the cytotoxicity call was “inactive”. With CC(C)NC(=O)N(C)C[C@@H]1Oc2c(NC(=O)Nc3ccc4c(c3)OCO4)cccc2C(=O)N([C@H](C)CO)C[C@H]1C the cytotoxicity call was “inactive”. COc1ccc([Si](C)(C)[C@H]2[C@H](CCO)O[C@@]3(C(=O)N(Cc4ccccc4)c4ccc(N5C(=O)c6ccccc6Oc6ccccc65)cc43)[C@@H]2C)cc1 was tested, and the cytotoxicity call was “active”. C[C@H]1CN([C@@H](C)CO)C(=O)c2cc(C#CCN(C)C)cnc2O[C@H]1CN(C)S(C)(=O)=O was tested, and the cytotoxicity call was “inactive”. In the case of C[C@H](CO)N1C[C@H](C)[C@H](CN(C)C(=O)Nc2ccc(C(F)(F)F)cc2)OCCCC[C@H](C)Oc2ccc(NC(=O)Nc3ccc(C(F)(F)F)cc3)cc2C1=O, the cytotoxicity call is reported as “inactive”. With O=C(O)C[C@@H]1CC[C@H]2[C@@H](COC[C@@H](O)CN2S(=O)(=O)c2ccc(F)cc2)O1 the cytotoxicity call was “inactive”. In the case of Cc1ccc(S(=O)(=O)N(C)C[C@@H]2Oc3ccc(NC(=O)Nc4cccc5ccccc45)cc3CC(=O)N([C@H](C)CO)C[C@@H]2C)cc1, the cytotoxicity call is reported as “active”. With C[C@H]1CN([C@@H](C)CO)C(=O)c2cc(NC(=O)CCC(F)(F)F)ccc2O[C@@H]1CN(C)Cc1ccc(-c2ccccc2)cc1 the cytotoxicity call was “active”. With COc1ccc(CN(C)C[C@H]2OCCCC[C@H](C)Oc3ccc(NC(=O)Nc4ccc5c(c4)OCO5)cc3C(=O)N([C@@H](C)CO)C[C@@H]2C)cc1 the cytotoxicity call was “active”. In the case of C[C@@H]1CN([C@H](C)CO)C(=O)c2cc(NC(=O)Cc3cn(C)c4ccccc34)ccc2O[C@@H]1CN(C)Cc1ccc(Oc2ccccc2)cc1, the cytotoxicity call is reported as “inactive”. In the case of C[C@@H]1CCCCO[C@H](CN(C)C(=O)NC2CCCCC2)[C@H](C)CN([C@@H](C)CO)C(=O)c2cc(NC(=O)c3ccccc3)ccc2O1, the cytotoxicity call is reported as “inactive”. With C[C@@H]1CN([C@@H](C)CO)C(=O)c2cc(NC(=O)CCCCCC(=O)Nc3ccccc3N)ccc2O[C@H]1CN(C)Cc1ccccc1 the cytotoxicity call was “active”. In the case of C[C@H]1CCCCO[C@H](CN(C)Cc2ccc(C(F)(F)F)cc2)[C@@H](C)CN([C@@H](C)CO)C(=O)c2cc(NC(=O)Nc3ccc4c(c3)OCO4)ccc2O1, the cytotoxicity call is reported as “active”. In the case of C[C@@H]1CN([C@@H](C)CO)S(=O)(=O)c2ccc(Br)cc2O[C@@H]1CN(C)C(=O)NC1CCCCC1, the cytotoxicity call is reported as “inactive”. In the case of C[C@@H]1CCCCO[C@H](CN(C)S(=O)(=O)c2cccs2)[C@@H](C)CN([C@@H](C)CO)C(=O)c2cc(NC(=O)Nc3ccc(F)cc3)ccc2O1, the cytotoxicity call is reported as “inactive”. With C[C@@H]1CN([C@@H](C)CO)C(=O)c2cccc(NC(=O)Nc3ccc(C(F)(F)F)cc3)c2O[C@@H]1CN(C)Cc1ccc(Oc2ccccc2)cc1 the cytotoxicity call was “active”. In the case of C[C@H]1CN([C@@H](C)CO)C(=O)c2cccc(NC(=O)C3CC3)c2O[C@@H]1CN(C)S(=O)(=O)c1ccc(F)cc1, the cytotoxicity call is reported as “inactive”. In the case of COc1ccc(S(=O)(=O)Nc2ccc3c(c2)C(=O)N([C@@H](C)CO)C[C@@H](C)[C@@H](CN(C)Cc2ccc4c(c2)OCO4)OCCCC[C@H](C)O3)cc1, the cytotoxicity call is reported as “inactive”.

— the antibiotic and cytotoxicity screens of Wong et al. (2023)
